Our source for the growth inhibition values is PubChem BioAssay (NCI).

A short description of test [1]: NCI Yeast Anticancer Drug Screen. Data for the rad50 strain (AID 155).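 Also: 0% = growth of vehicle-only cultures of the same strain.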 To be noted: S. cerevisiae rad50 strain growth inhibition, stronger effect = higher value. An outline of the steps: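 Growth of the mutant yeast was measured after compound exposure and referenced to vehicle-treated cultures.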
The nature of test [2]: NCI Yeast Anticancer Drug Screen. Data for the mec2-1 strain (AID 157). To be noted: S. cerevisiae mec2-1 strain, stronger effect = higher value. The essentials:
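Growth inhibition is read against vehicle-treated controls after compound exposure of the mec2-1 yeast strain, which is defective in DNA damage repair or cell cycle control.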

Test [3] is described as follows: NCI Yeast Anticancer Drug Screen. Data for the sgs1 mgt1 strain (AID 161).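 Also: 0% = growth of cultures given vehicle only.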 To be noted: S. cerevisiae sgs1 mgt1 strain, stronger effect = higher value. An outline of the steps:
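Growth of a repair-deficient yeast mutant was monitored after compound treatment and expressed as inhibition relative to vehicle-treated cultures.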

Test [4] in a line: NCI Yeast Anticancer Drug Screen. Data for the cln2 rad14 strain (AID 165).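 Also: 0% = growth equal to vehicle treated cultures.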 Conditions: S. cerevisiae cln2 rad14 strain, stronger effect = higher value. The essentials:
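Growth inhibition, relative to vehicle-treated controls, is the read-out. The test organism is a yeast strain with defined genetic alterations, cln2 rad14.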

A short description of test [5]: NCI Yeast Anticancer Drug Screen. Data for the bub3 strain (AID 167). To be noted: S. cerevisiae bub3 mutant strain, stronger effect = higher value. An outline of the steps: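 Whole-cell yeast assay. The mutant strain was incubated with compounds, and growth inhibition was determined by comparison with vehicle-treated cells.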
Test [6] is described as follows: NCI Yeast Anticancer Drug Screen. Data for the mlh1 rad18 strain (AID 175). Conditions: S. cerevisiae mlh1 rad18 strain growth inhibition, stronger effect = higher value. The essentials: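 Cells of a genetically altered yeast strain, deficient in DNA damage repair, were treated with compound. Their growth was then compared with that of vehicle-treated cultures to give inhibition.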

Setting [7] is: at 5.0 µM (retest, dose inferred, filed as 0.5).
[8] abbreviates: at 50.0 µM (retest, dose inferred, filed as 5.0).

Several values for one entry are separate records, joined by “and”; a condition that tells them apart may be missing. Equal entries are not always repeated. About 79,000 compounds went through this panel and 15% of them were active in at least one assay; those are over-represented in the sample as a whole. Values without a mark were called inactive. Activity calls are given as the source filed them. Rule as the data show it: active = growth inhibition above about 70%; inactive = the rest.

With `CC(=O)Nc1cccc([As+](C)(c2cccc(NC(C)=O)c2)c2cccc(NC(C)=O)c2)c1`, the growth inhibition was -1% in test [1] (setting [7]); 11% in test [1] (setting [8]); 4.35% in test [1] (at 50.0 µM); 13% in test [2] (setting [7]); 14% in test [2] (setting [8]); -2% in test [2] (at 50.0 µM). The growth inhibition in test [3] (setting [7]) is -14%; in test [3] (setting [8]), 13%; in test [3] (at 50.0 µM) it was -5.65%; in test [4] (setting [7]), 18%; in test [4] (setting [8]), 15%; in test [4] (at 50.0 µM) it was -26%. For the same compound, the growth inhibition was 5% in test [5] (setting [7]); 3% in test [5] (setting [8]); 6.05% in test [5] (at 50.0 µM); 7% in test [6] (setting [7]); 11% in test [6] (setting [8]); 8.65% in test [6] (at 50.0 µM).

For `S=P(S)(Oc1ccccc1)Oc1ccccc1`, the growth inhibition in test [1] (setting [7]) is -10%; in test [1] (setting [8]), 25%; in test [1] (at 50.0 µM) it was 56%; in test [2] (setting [7]) it was -18%; in test [2] (setting [8]) it was 18%; in test [2] (at 50.0 µM), 77.7% (active). In addition, the growth inhibition in test [3] (setting [7]) is 1%; in test [3] (setting [8]), 17%; in test [3] (at 50.0 µM), 40.4%; in test [4] (setting [7]), -11%; in test [4] (setting [8]), 20%; in test [4] (at 50.0 µM), 92.9% (active). Moreover, the growth inhibition is -4% in test [5] (setting [7]); 38% in test [5] (setting [8]); 75.2% (active) in test [5] (at 50.0 µM); -12% in test [6] (setting [7]); 10% in test [6] (setting [8]); 90.2% (active) in test [6] (at 50.0 µM).

For `C1CC[N-]CC1.[Cl][Au]([Cl])[Cl]`, the growth inhibition is 42% in test [1] (setting [7]); 93% (active) in test [1] (setting [8]); 93.3% (active) in test [1] (at 50.0 µM); 15% in test [2] (setting [7]); 63% in test [2] (setting [8]); 65.5% in test [2] (at 50.0 µM). Moreover, the growth inhibition in test [3] (setting [7]) was 26%; in test [3] (setting [8]) it was 89% (active); in test [3] (at 50.0 µM), 93% (active); in test [4] (setting [7]), 31%; in test [4] (setting [8]), 74% (active); in test [4] (at 50.0 µM) it was 60.4%. Also, the growth inhibition in test [5] (setting [7]) was 25%; in test [5] (setting [8]), 76% (active); in test [5] (at 50.0 µM), 48.9%; in test [6] (setting [7]), 34%; in test [6] (setting [8]) it was 94% (active); in test [6] (at 50.0 µM) it was 96.8% (active).

For `S=C=Nc1cccc(Cl)c1`, the growth inhibition in test [1] (setting [7]) is -17%; in test [1] (setting [8]) it was 84% (active); in test [1] (at 50.0 µM), 85.2% (active); in test [2] (setting [7]), -7%; in test [2] (setting [8]) it was 90% (active); in test [2] (at 50.0 µM), 86% (active). Besides, the growth inhibition was -10% in test [3] (setting [7]); 90% (active) in test [3] (setting [8]); 88.8% (active) in test [3] (at 50.0 µM); 35% in test [4] (setting [7]); 65% in test [4] (setting [8]); 80.3% (active) in test [4] (at 50.0 µM). The growth inhibition in test [5] (setting [7]) is 7%; in test [5] (setting [8]), 89% (active); in test [5] (at 50.0 µM), 85.2% (active); in test [6] (setting [7]) it was 2%; in test [6] (setting [8]), 89% (active); in test [6] (at 50.0 µM), 79.3% (active).

As for `CCOC(=O)C1=C(C)NC(=O)NC1c1ccc(N(CCCl)CCCl)cc1Cl` (centres undefined), the growth inhibition in test [1] (setting [7]) was 6%; in test [1] (setting [8]) it was 78% (active); in test [1] (at 50.0 µM), 38.6%; in test [2] (setting [7]), 46%; in test [2] (setting [8]) it was 59%; in test [2] (at 50.0 µM), 44.1%. The growth inhibition in test [3] (setting [7]) is -3%; in test [3] (setting [8]) it was 34%; in test [3] (at 50.0 µM), 24.9%; in test [4] (setting [7]), -8%; in test [4] (setting [8]) it was 74% (active); in test [4] (at 50.0 µM) it was -10.8%. In addition, the growth inhibition in test [5] (setting [7]) was 13%; in test [5] (setting [8]), 97% (active); in test [5] (at 50.0 µM), 92.6% (active); in test [6] (setting [7]), 3%; in test [6] (setting [8]) it was 88% (active); in test [6] (at 50.0 µM) it was 78.5% (active).

Consider `O=C(COc1ccc(Cl)c(Cl)c1)N(Cc1ccccc1)Cc1ccc[n+](Cc2ccc(Cl)cc2S(=O)(=O)F)c1`, for which the growth inhibition in test [1] (setting [7]) is 8%; in test [1] (setting [8]) it was 84% (active); in test [1] (at 50.0 µM), 54%; in test [2] (setting [7]), 44%; in test [2] (setting [8]), 42%; in test [2] (at 50.0 µM), 54.9%. Moreover, the growth inhibition in test [3] (setting [7]) is 2%; in test [3] (setting [8]), 62%; in test [3] (at 50.0 µM) it was -0.3%; in test [4] (setting [7]) it was 10%; in test [4] (setting [8]), 78% (active); in test [4] (at 50.0 µM) it was 50.4%. For the same compound, the growth inhibition was 2% in test [5] (setting [7]); 82% (active) in test [5] (setting [8]); 42.4% in test [5] (at 50.0 µM); 6% in test [6] (setting [7]); 96% (active) in test [6] (setting [8]); 60.1% in test [6] (at 50.0 µM).

On to `CCC1(O)CC(OC2CC(N(C)C)C(OC3CC4OC5CC(=O)C(C)OC5OC4C(C)O3)C(C)O2)c2c(cc3c(c2O)C(=O)c2c(O)ccc(O)c2C3=O)C1C(=O)OC` (centres undefined), for which the growth inhibition is 88% (active) and 93% (active) in test [1] (setting [7]); 97% (active) and 98% (active) in test [1] (setting [8]); 89.9% (active) and 87.5% (active) and 91.9% (active) in test [1] (at 50.0 µM); 71% (active) and 96% (active) and 95% (active) in test [2] (setting [7]); 98% (active) in test [2] (setting [8]); 90% (active) and 89.7% (active) and 92% (active) in test [2] (at 50.0 µM). The growth inhibition in test [3] (setting [7]) was 89% (active) and 79% (active) and 93% (active); in test [3] (setting [8]), 98% (active) and 97% (active); in test [3] (at 50.0 µM), 91% (active) and 90% (active); in test [4] (setting [7]), 73% (active) and 85% (active) and 86% (active); in test [4] (setting [8]), 96% (active) and 97% (active); in test [4] (at 50.0 µM) it was 88% (active) and 87.9% (active) and 91.4% (active). The growth inhibition in test [5] (setting [7]) is 93% (active) and 92% (active); in test [5] (setting [8]), 98% (active) and 97% (active); in test [5] (at 50.0 µM), 88.6% (active) and 87.2% (active) and 84.8% (active); in test [6] (setting [7]), 92% (active) and 96% (active) and 94% (active); in test [6] (setting [8]), 97% (active) and 96% (active) and 98% (active); in test [6] (at 50.0 µM), 89.8% (active) and 86% (active) and 89.9% (active).

For `Cc1cc[n+](C2=C(Nc3ccc(Cl)cc3Cl)C(=O)c3ccccc3C2=O)cc1`, the growth inhibition in test [1] (setting [7]) was 41%; in test [1] (setting [8]), 90% (active); in test [1] (at 50.0 µM), 92.3% (active); in test [2] (setting [7]) it was -1%; in test [2] (setting [8]) it was 58%; in test [2] (at 50.0 µM), 61.5%. The growth inhibition was 1% in test [3] (setting [7]); 59% in test [3] (setting [8]); 66.4% in test [3] (at 50.0 µM); 4% in test [4] (setting [7]); 39% in test [4] (setting [8]); 40.2% in test [4] (at 50.0 µM). In addition, the growth inhibition in test [5] (setting [7]) was 5%; in test [5] (setting [8]), 78% (active); in test [5] (at 50.0 µM) it was 61.1%; in test [6] (setting [7]) it was 4%; in test [6] (setting [8]), 58%; in test [6] (at 50.0 µM), 81% (active).
